Structures are written as SMILES. Compounds without any hit were thinned out: in the full panel of roughly 83,000, 20% have a hit.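 Each cell line was grown in a 96-well plate and treated with one concentration of compound for 48 hours. Values below 10 were considered active.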 Unmarked numbers belong to inactive results. The source made the active and inactive calls.

Common to all, as to assay: NCI-60 one-dose screen, 48 h (100 = growth as untreated, 0 = no growth, -100 = all killed)
What all share (conditions): 10 µM

In assay [1] the test system is T-47D breast.
In assay [2] the test system is BT-549 breast.
For assay [3], the system named is MDA-MB-435 melanoma.
Assay [4] has as its system SW-620 colon.
The test system of assay [5] is MCF7 breast.
In assay [6] the test system is HCT-116 colon.
Assay [7] relates to HCC-2998 colon.
Assay [8] concerns KM12 colon.

Take `N#CC1=CC2CN(Cc3ccccc3)C1C1C(=O)N(c3ccccc3)C(=O)C21` (stereo not given): the growth in assay [1] was 99.5%; in assay [2], 95%; in assay [3], 105%; in assay [4], 95.2%; in assay [5] it was 97.1%; in assay [6], 101%. Further, the growth in assay [7] is 92.1%; in assay [8], 103%.

Take `O=C(CN1CCN(C(=O)c2ccccc2)CC1)Nc1ccccc1SCc1ccccc1`: the growth in assay [1] is 37.7%; in assay [2], 68.1%; in assay [3], 94.3%; in assay [4] it was 98.5%; in assay [5], 86.4%; in assay [6], 85.5%. The growth in assay [7] is 93.6%; in assay [8], 84.2%.

On to `CN1CCN(CC(=O)Nc2cccc(-n3cc(-c4ccncc4)c(-c4ccc(Cl)c(O)c4)n3)c2)CC1`, for which the growth in assay [1] is 61.3%; in assay [2], 36.6%; in assay [3], -47.5% (active); in assay [4], 20.8%; in assay [5] it was 15.2%; in assay [6], 17.3%. In addition, the growth in assay [7] was 85.6%; in assay [8] it was 26.1%.

For the molecule `O=C(CNc1nnc(-c2cccnc2SCc2ccccc2)s1)Nc1nc(Cl)cc(Cl)n1`, the growth in assay [1] is 79.3%; in assay [2] it was 100%; in assay [3], 114%; in assay [4], 117%; in assay [5], 89.1%; in assay [6], 106%. In addition, the figures for the growth in assay [7] and in assay [8] were 122% and 97.9%, respectively.

Take `O=C(CCCNC(=O)c1nc(-c2ccccc2)n(-c2ccccc2)n1)NO`: the growth in assay [1] was 94%; in assay [2], 106%; in assay [3], 109%; in assay [4] it was 106%; in assay [5], 92%; in assay [6], 85.6%. Besides, the values for the growth in assay [7] and in assay [8] were 98.9% and 110%, respectively.

With `COC(=O)C1(O)NC(=C(C#N)C#N)C(C#N)=C1C(=O)c1ccc(OC)c(OC)c1` (stereo not given), the growth was 98.6% in assay [1]; 89.1% in assay [2]; 104% in assay [3]; 97.9% in assay [4]; 95.4% in assay [5]; 90.9% in assay [6]. Further, the growth in assay [7] is 117%; in assay [8] it was 105%.

Consider `CCOC(=O)C1C(C(=O)OCC)C2C(=O)C3C(C(=O)OCC)C(C(=O)OCC)C3C(=O)C12` (stereo not given), for which the growth in assay [1] is 100%; in assay [2] it was 109%; in assay [3], 105%; in assay [4], 111%; in assay [5], 99.8%; in assay [6], 104%. Further, the values for the growth in assay [7] and in assay [8] were 107% and 109%, respectively.

On to `CC(C)(C)OC(=O)CN1CCc2c(sc3ncnc(N/N=C/c4ccccc4Br)c23)C1`, for which the growth in assay [1] was 47.3%; in assay [2], 82.9%; in assay [3], 80.5%; in assay [4], 60.6%; in assay [5], 3.49% (active); in assay [6] it was 48.7%. Further, the values for the growth in assay [7] and in assay [8] were 76.3% and 80%, respectively.

Take `O=C(O)COc1c(Cl)cc([N+](=O)[O-])cc1Cl`: the growth in assay [1] is 108%; in assay [2], 90%; in assay [3] it was 105%; in assay [4], 110%; in assay [5] it was 94.7%; in assay [6], 83.4%. Also, the growth was 101% in assay [7] and 98.1% in assay [8].

On to `Cc1[nH]c2ccccc2c1/C=N/Nc1ncnc2sc3c(c12)CCN(CC(=O)OC(C)(C)C)C3`, for which the growth in assay [1] was 80.7%; in assay [2] it was 81.4%; in assay [3], 32.3%; in assay [4], 60%; in assay [5], 65.4%; in assay [6], 40.8%. The values for the growth in assay [7] and in assay [8] were 99.5% and 76%, respectively.

In the case of `CCC1NC(=O)c2cc(S(N)(=O)=O)c(Cl)cc2N1` (stereo not given), the growth in assay [1] is 104%; in assay [2], 114%; in assay [3], 101%; in assay [4], 108%; in assay [5], 106%; in assay [6], 115%. The figures for the growth in assay [7] and in assay [8] were 105% and 113%, respectively.

For the molecule `Cc1c(Cl)cccc1NC(=O)CCCl`, the growth in assay [1] was 92.3%; in assay [2] it was 99.7%; in assay [3], 105%; in assay [4], 106%; in assay [5], 102%; in assay [6], 89.4%. Also, the growth in assay [7] is 99.1%; in assay [8] it was 100%.

As for `NC(N)=N/N=C(\N=Nc1ccccc1)c1ccc(Cl)cc1`, the growth in assay [1] was 20.4%; in assay [2], 67.2%; in assay [3], 5.69% (active); in assay [4], 12.7%; in assay [5], 23.8%; in assay [6], 15%. Further, the growth in assay [7] was 11%; in assay [8] it was 20.8%.

For the molecule `COc1cc(/C=C/c2cc(/C=C/c3ccc(O)c(OC)c3)nc(N)n2)ccc1O`, the growth in assay [1] was 1.57% (active); in assay [2], -24.4% (active); in assay [3], -8.12% (active); in assay [4], 1.86% (active); in assay [5], 7.59% (active); in assay [6], 0.331% (active). Also, the growth in assay [7] was 0.932% (active); in assay [8] it was -29.3% (active).

Turning to `Cc1cc(O)ccc1C1=NN(c2ccc(S(C)(=O)=O)cc2)C(=O)CC1`, the growth in assay [1] was 84.8%; in assay [2], 58.2%; in assay [3], -8.25% (active); in assay [4], 46.6%; in assay [5], 82.8%; in assay [6] it was 52.4%. The growth in assay [7] was 78.6%; in assay [8], 47.6%.

For the origin of these results see PubChem BioAssay (NCI).
